BoNT-F LC inh – inhibitors of Botulinum neurotoxin F light chain protease; Multiplex microsphere protease cleavage assay, flow cytometry; inhibition, % at 10 µM; 360,000 tested, 0.22% active; in the data active = inhibition above about 35%, passing the limit was not always enough; inconclusive = no clear call, values can overlap the other calls; note: plate controls were buffer without enzyme for full effect and enzyme alone for no effect
Vc quorum ag – induces V. cholerae light production without autoinducers; V. cholerae BH1578 lux reporter, luminescence, 6 h; activation, % at 18.7 µM; 350,000 tested, 0.16% active; AID 588436; in the data active = activation mostly above about 9.7%, no sharp cut-off; inconclusive = no clear call, values can overlap the other calls; inactive = mostly below about 3.7%
BoNT-A LC inh2 – blocks Botulinum neurotoxin A light chain protease; multiplex microsphere protease substrate cleavage, flow cytometry; inhibition, % at 10 µM; 360,000 tested, 0.17% active; AID 588499; note: plate controls were buffer without enzyme for full effect and enzyme alone for no effect
BJeLR lethal – kills HRASV12-expressing BJeLR cells; BJeLR (HRASV12) viability, CellTiter-Glo ATP luminescence, 48 h; inhibition, % (concentration not given with the values); 300,000 tested, 0.17% active; in the data active = inhibition above about 50%; inconclusive = no clear call, values can overlap the other calls
Anthrax LF inh2 – blocks Bacillus anthracis lethal factor protease | P15917 | multiplex microsphere protease cleavage assay, LF | inhibition, % at 10 µM | 360,000 tested, 0.12% active | AID 588501; note: plate controls were buffer without enzyme for full effect and enzyme alone for no effect
Target sequence (P15917 whole entry, looked up): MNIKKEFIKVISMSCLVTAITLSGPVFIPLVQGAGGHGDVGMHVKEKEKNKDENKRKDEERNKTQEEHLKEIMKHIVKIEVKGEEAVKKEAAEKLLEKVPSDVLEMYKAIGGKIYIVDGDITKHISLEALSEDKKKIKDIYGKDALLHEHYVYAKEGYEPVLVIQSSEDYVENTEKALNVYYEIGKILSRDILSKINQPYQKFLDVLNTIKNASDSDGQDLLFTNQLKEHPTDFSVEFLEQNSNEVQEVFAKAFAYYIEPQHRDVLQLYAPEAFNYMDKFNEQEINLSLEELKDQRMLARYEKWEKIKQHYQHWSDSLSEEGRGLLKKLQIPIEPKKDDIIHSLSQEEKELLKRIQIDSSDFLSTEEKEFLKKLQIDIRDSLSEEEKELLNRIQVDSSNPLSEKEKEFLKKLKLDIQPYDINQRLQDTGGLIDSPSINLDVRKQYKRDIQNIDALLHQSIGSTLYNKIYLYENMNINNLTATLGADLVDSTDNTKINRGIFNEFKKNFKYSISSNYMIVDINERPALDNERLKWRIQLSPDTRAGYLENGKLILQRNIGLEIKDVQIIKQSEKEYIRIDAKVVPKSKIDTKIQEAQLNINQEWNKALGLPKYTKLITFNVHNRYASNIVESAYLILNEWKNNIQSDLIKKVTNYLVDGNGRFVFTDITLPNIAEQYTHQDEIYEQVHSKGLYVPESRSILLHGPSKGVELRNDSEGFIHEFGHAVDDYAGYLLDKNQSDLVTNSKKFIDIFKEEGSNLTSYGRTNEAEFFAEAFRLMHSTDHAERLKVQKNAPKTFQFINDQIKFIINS
Bead autofluor – flagged as autofluorescent in microsphere protease counterscreen; compound autofluorescence counterscreen, microsphere flow cytometry; active compounds read high; fluorescence intensity (test concentration not listed); 360,000 tested, 3.1% active; AID 624483; in the data active = fluorescence intensity above about 16000; inconclusive = no clear call, values can overlap the other calls
* = called active by the depositor. This is a sample that favours compounds with a hit; in the whole collection about 3.7% have one here. Cut-off read from the data, not from the text of the source, unless noted: active = inhibition above about 30%; inconclusive = no clear call, values can overlap the other calls; inactive = below that.

Screening O=C(Nn1c(C2CCC2)nc2ccccc2c1=O)C1CCC1 returned BoNT-F LC inh 14, Vc quorum ag 0, BoNT-A LC inh2 11, BJeLR lethal -14, Anthrax LF inh2 -5 and Bead autofluor 16974*.
For O=C(NCCC1=CCCCC1)c1cnc2n(c1=O)CCS2 the results were BoNT-F LC inh -3, Vc quorum ag 0, BoNT-A LC inh2 -3, BJeLR lethal -2, Anthrax LF inh2 -9 and Bead autofluor 24855*.
Screening O=C(Nc1ccc(S(=O)(=O)Nc2ccccn2)cc1)c1cccc(Br)c1 returned BoNT-F LC inh 0, Vc quorum ag 0, BoNT-A LC inh2 2, BJeLR lethal 5, Anthrax LF inh2 3 and Bead autofluor 5552.
`O=c1cc(CN(Cc2ccccc2)Cc2ccccc2)c2ccccc2o1` gave BoNT-F LC inh -15, BoNT-A LC inh2 -1, Anthrax LF inh2 -6 and Bead autofluor 6715.
Screening CC(C)NC(=O)C1CCN(C(=O)C(C(=O)c2ccccc2)n2cc(Cl)ccc2=O)CC1 (stereo not drawn) returned BoNT-F LC inh -3, Vc quorum ag inactive, BoNT-A LC inh2 0, BJeLR lethal 4, Anthrax LF inh2 0 and Bead autofluor 23513*.
`CCCC1=C(C(=O)OCC)C(/C=C/c2ccccc2)n2ncnc2N1` (stereo not drawn) gave BoNT-F LC inh -6, Vc quorum ag 3, BoNT-A LC inh2 inconclusive, BJeLR lethal -1, Anthrax LF inh2 1 and Bead autofluor 21846*.
For COc1cc(C(C)=O)ccc1OCC(=O)N1CCCC1c1ccc2c(c1)OCCCO2 (stereo not drawn) the results were BoNT-F LC inh 0, Vc quorum ag -1, BoNT-A LC inh2 0, Anthrax LF inh2 1 and Bead autofluor 3734.
For Cc1cc(C)cc(NC(=O)C2CCCN(c3nc(C)cc(C)n3)C2)c1 (stereo not drawn) the results were BoNT-F LC inh -3, Vc quorum ag 0, BoNT-A LC inh2 -1, BJeLR lethal 0, Anthrax LF inh2 -9 and Bead autofluor 22398*.
For Cc1ccc(N(C(=O)CCl)C(C(=O)NC2CCCCC2)c2cccnc2)cc1C (stereo not drawn) the results were BJeLR lethal 101*.
For O=S(=O)(c1ccc2ccccc2c1)N1CCC(c2nc(-c3ccncc3)no2)CC1 the results were BoNT-F LC inh 2, Vc quorum ag -5, BoNT-A LC inh2 0, BJeLR lethal -7, Anthrax LF inh2 -2 and Bead autofluor 8832.
`CC(C)c1ccc(NC(=O)COc2ccc(S(=O)(=O)N3CCOCC3)cc2)cc1` gave BoNT-F LC inh -3, Vc quorum ag 0, BoNT-A LC inh2 0, BJeLR lethal 6, Anthrax LF inh2 0 and Bead autofluor 3683.
`O=C1CC(c2ccc(S(=O)(=O)NCCOc3ccccc3)cc2)CN1` (stereo not drawn) gave BoNT-F LC inh 2, Vc quorum ag 0, BoNT-A LC inh2 3, BJeLR lethal -2, Anthrax LF inh2 -2 and Bead autofluor 21883*.
Screening CN(Cc1ccccc1)Cc1cc(=O)oc2ccc3ccccc3c12 returned BoNT-F LC inh 4, BoNT-A LC inh2 0, Anthrax LF inh2 -11 and Bead autofluor 6128.
Screening O=C1NC[C@@H](CCCCN2CCN(Cc3ccccc3)C(=O)C2=O)N(Cc2ccccc2)C1=O returned BoNT-F LC inh -3, BoNT-A LC inh2 0, Anthrax LF inh2 -8 and Bead autofluor 5079.
Screening COc1ccc(CNC(=O)COC(=O)c2c(NC(C)=O)sc(C)c2C)cc1OC returned BoNT-F LC inh -10, Vc quorum ag -3, BoNT-A LC inh2 0, Anthrax LF inh2 -5 and Bead autofluor 3716.
For Cc1ccc(S(=O)(=O)NC2(C(=O)O)CCCC2)cc1 the results were BoNT-F LC inh -1, BoNT-A LC inh2 0, Anthrax LF inh2 2 and Bead autofluor 3815.
For COc1cccc(N/C(SC)=C(/C#N)C(N)=O)c1 the results were BoNT-F LC inh -2, Vc quorum ag inactive, BoNT-A LC inh2 -2, BJeLR lethal 5, Anthrax LF inh2 -4 and Bead autofluor 23601*.
`Cc1ccc(C23CC4CC(CC(NC(=O)NC(C)(C)CO)(C4)C2)C3)cc1` gave BoNT-F LC inh 2, Vc quorum ag -7, BoNT-A LC inh2 1, BJeLR lethal 7, Anthrax LF inh2 0 and Bead autofluor 22797*.
`COc1cccc2sc3cc(NCc4ccc(C)o4)ccc3c(=O)c12` gave BoNT-F LC inh -2, Vc quorum ag inactive, BoNT-A LC inh2 1, Anthrax LF inh2 -4 and Bead autofluor 4500.
For N/C(=N\OC(=O)Cc1cccs1)c1ccccc1 the results were BoNT-F LC inh 1, Vc quorum ag 0, BoNT-A LC inh2 2, BJeLR lethal -2, Anthrax LF inh2 -1 and Bead autofluor inconclusive.
COc1ccc(N2Cc3ccccc3C2=O)cc1 was read as BoNT-F LC inh inconclusive, Vc quorum ag inactive, BoNT-A LC inh2 -3, BJeLR lethal 31, Anthrax LF inh2 -20 and Bead autofluor 4399.
Cc1ccc(C(=O)NCCN2CCC(n3c(=O)[nH]c4ccccc43)CC2)cc1 was read as BoNT-F LC inh -8, BoNT-A LC inh2 -1, Anthrax LF inh2 -5 and Bead autofluor 5834.
For COC(=O)[C@]1(Sc2ccc(OC)cc2)CC(=O)N[C@@H]1c1ccccc1 the results were BoNT-F LC inh 5, BoNT-A LC inh2 1, Anthrax LF inh2 -3 and Bead autofluor 5452.
COc1cccc(CN2CCN(c3cccc(C(F)(F)F)c3)CC2)c1OC was read as BoNT-F LC inh -5, Vc quorum ag inactive, BoNT-A LC inh2 -1, BJeLR lethal 4, Anthrax LF inh2 -5 and Bead autofluor 16287*.
COc1ccc(NC(=O)Nc2ccc3nc([C@@H]4O[C@H](CO)[C@@H](O)[C@H](O)[C@H]4O)[nH]c3c2)cc1OC1CCCC1 was read as BoNT-F LC inh -4, Vc quorum ag inactive, BoNT-A LC inh2 -1, Anthrax LF inh2 -5 and Bead autofluor 5533.
`N#CCSc1ccccc1NC(=O)COC(=O)C1CCN(C(=O)c2ccc(Cl)cc2)CC1` gave BoNT-F LC inh 1, Vc quorum ag -1, BoNT-A LC inh2 0, Anthrax LF inh2 -1 and Bead autofluor 3749.
Cc1ccc(NC(=O)c2c(C(F)(F)F)nn(C)c2Cl)cc1C was read as BoNT-F LC inh 3, Vc quorum ag inactive, BoNT-A LC inh2 inconclusive, BJeLR lethal -3, Anthrax LF inh2 3 and Bead autofluor 19260*.
CCCCn1c(SCC(=O)NCc2ccco2)nc2ccccc2c1=O was read as Vc quorum ag -1 and BJeLR lethal -8.
